From PubChem BioAssay
Rows were chosen to be rich in hits. Some 6.9% of all compounds tested hit in one or more screens of this group.
JMJD2A Tudor = inhibitors of human JMJD2A Tudor domain | AlphaScreen JMJD2A-Tudor / H3K4me3 peptide binding | Potency, µM (highest dose often 114 µM), for the others: top-dose activity change, negative = inhibition, usual class: inhibitors | actives 4.4% (n = 390,000); also: % is scaled to controls: 0 for no effect and ±100 for the full control effect; nearly all actives have a fitted effect of over 50% in size
HP1b chromo inh = inhibitors of HP1-beta chromodomain binding to methylated histone tails; P83916; AlphaScreen HP1-beta / biotin-H3K9me3 peptide binding; Potency, µM (top dose mostly 114 µM), without a hit: top-dose activity change, negative = inhibition, most hits filed as inhibitors; actives 0.56% (n = 390,000); AID 540317; also: nearly all actives have a fitted effect of over 70% in size
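Compound inhibition of the preformed complex between 50 nM HP1-beta and 50 nM biotinylated H3K9me3 peptide was read by AlphaScreen. Buffer was PBS pH 7.4 with 0.01% Tween-20. Incubations ran 30 min at room temperature, with 10 ug/mL donor/acceptor beads.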
BAZ2B block = inhibitors of human BAZ2B bromodomain | Q9UIF8 | AlphaScreen BAZ2B-H3K14Ac peptide displacement | Potency, µM (series often up to 114 µM), for the others: at the highest dose activity change, negative = inhibition, most hits filed as inhibitors | actives 4.4% (n = 360,000); also: % is scaled to controls: 0 for no effect and ±100 for the full control effect; nearly all actives have a fitted effect of over 60% in size
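AlphaScreen displacement: compounds (up to 110uM) incubated 30 min at room temperature with a preformed 50 nM BAZ2B/50 nM biotinylated H3K14Ac peptide complex in PBS pH 7.4 with Tween-20. Donor and acceptor beads at 10 ug/mL final added, 20 min light-protected before reading.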
PLK1 PBD block = PLK1 (human) polo-box domain binding inhibition | Potency, µM, for the others: max response, negative = inhibition, usual class: inhibitors | Plk1 PBD binding of FITC phosphopeptide, fluorescence polarization | actives 2.8% (n = 360,000) | P53350; also: series mostly up to about 57 µM; % is scaled to controls: 0 for no effect and ±100 for the full control effect; nearly all actives have a fitted effect of over 65% in size
VDR inhibitor = blocks the human vitamin D receptor; P11473; VDR-SRC2-3 peptide fluorescence polarization, 2 h; Potency, µM, for the others: max response, negative = inhibition, actives largely listed as inhibitors; actives 0.93% (n = 400,000); also: % is scaled to controls: 0 for no effect and ±100 for the full control effect
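Compounds are added to VDR with labelled SRC2-3 coactivator peptide and held 2 h at room temperature. Inhibition of the VDR–peptide interaction is then read as a change in fluorescence polarization.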
L3MBTL1 inh = L3MBTL1 (human) inhibition; actives 0.66% (n = 230,000); Potency, µM (top dose mostly 57.1 µM), for the others: at the top dose activity, negative = inhibition, actives largely listed as inhibitors; AlphaScreen L3MBTL1–H3K9me1 peptide binding; also: % is scaled to controls: 0 for no effect and ±100 for the full control effect; nearly all actives have a fitted effect of over 60% in size
Target sequence (Q9Y468 whole entry, looked up): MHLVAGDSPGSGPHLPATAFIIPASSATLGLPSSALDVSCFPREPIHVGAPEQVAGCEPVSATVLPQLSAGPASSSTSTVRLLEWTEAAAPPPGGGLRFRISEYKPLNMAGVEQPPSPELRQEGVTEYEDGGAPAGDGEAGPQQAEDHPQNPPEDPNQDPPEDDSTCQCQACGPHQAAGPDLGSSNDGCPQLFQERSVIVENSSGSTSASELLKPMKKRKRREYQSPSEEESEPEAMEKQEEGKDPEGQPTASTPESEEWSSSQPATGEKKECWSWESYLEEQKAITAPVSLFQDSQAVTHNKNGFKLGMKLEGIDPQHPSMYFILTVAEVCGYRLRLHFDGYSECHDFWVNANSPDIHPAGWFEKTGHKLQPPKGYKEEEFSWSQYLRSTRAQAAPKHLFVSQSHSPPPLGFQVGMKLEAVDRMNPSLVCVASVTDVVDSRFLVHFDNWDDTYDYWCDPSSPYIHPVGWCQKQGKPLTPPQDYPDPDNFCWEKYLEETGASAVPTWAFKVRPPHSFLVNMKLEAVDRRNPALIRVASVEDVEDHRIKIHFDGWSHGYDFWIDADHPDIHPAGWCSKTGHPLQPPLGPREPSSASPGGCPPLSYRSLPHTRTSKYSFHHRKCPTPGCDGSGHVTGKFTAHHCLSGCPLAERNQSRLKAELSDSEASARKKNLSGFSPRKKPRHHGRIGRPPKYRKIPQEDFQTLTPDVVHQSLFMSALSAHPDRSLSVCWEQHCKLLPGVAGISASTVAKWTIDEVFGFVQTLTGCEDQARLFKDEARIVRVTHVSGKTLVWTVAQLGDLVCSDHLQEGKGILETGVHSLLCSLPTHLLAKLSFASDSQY
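Displacement of a biotinylated histone H3(1-15) peptide monomethylated at Lys9 (75 nM) from L3MBTL1 (50 nM) was measured by AlphaScreen after a 30 min room-temperature compound incubation; cefsulodin titration served as intraplate control.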
Starred values were filed as active, the others as inactive; ? = inconclusive; . = no result shown; ! = not confirmed by another sample; [ ] = another dose, or the depositor's remark. Calls follow the shape of the dose curve; as a rule, active = well fitted curve in the direction sought with a large enough effect; inconclusive = small, poorly fitted or top-dose-only effect, or another doubt; inactive = no such curve, though single readings can be large; an effect the other way counts as inactive or inconclusive. Potency is read from the fitted curve at half-maximal effect.

SMILES | JMJD2A Tudor | HP1b chromo inh | BAZ2B block | PLK1 PBD block | VDR inhibitor | L3MBTL1 inh
COc1ccccc1CN1CCCC2(CCN(C(=O)Oc3ccccc3)CC2)C1 | . | . | . | . | 8% | .
O=C=NCCCCN=C=O | . | . | . | . | -13% | .
CCCCCN1C(=O)c2cc(OC)ccc2[C@@]2(C(=O)OCC)Cc3cc(OC)ccc3[C@@H]12 | . | . | . | 4.7µM* | . | .
CC(C)(C)c1ccc(/C=C2\Oc3cc(OC(=O)N4CCOCC4)ccc3C2=O)cc1 | ? | -17% | -2% | -9% | -20% | 8%
Cc1ccc(NC(=O)Cn2c(=O)cc(-c3ccccc3)c3c(C)nn(C)c32)c(Cl)c1 | -19% | 50% | 0% | . | 6% | .
CN1C(=O)C(C2c3ccccc3C(=O)N2Cc2ccccc2)C(=O)N(C)C1=O (configuration not stated) | -29% | 17% | 79µM* | -7% | -7% | .
CCOC(=O)[C@]12Cc3cc(Cl)ccc3[C@H]1N(C)C(=O)c1cc(OC)ccc12 | . | . | . | 11µM* | . | .
Cc1c(N=Nc2c(O)n(-c3ccc(Br)cc3)c(=O)[nH]c2=O)c(=O)n(-c2ccccc2)n1C | 35µM* | 28% | 28µM* | -7% | 13% | ?
CN(C)c1ccc(C=C2C(=O)NC(=S)NC2=O)cc1 | 50µM* | -3% | . | 2.7µM* | ? | .
CCCCC(=O)N/N=C/c1c(O)n(Cc2ccc(F)cc2)c(=O)[nH]c1=O | -30% | 26% | ? | 0% | -8% | .
O=C(Nc1ccc(Cl)cc1)O/N=C(\c1ccccc1)c1ccccn1 | 10µM* | 23% | 14µM* | ? | 6% | -6%
CCC(C)N1C(=O)/C(=C\c2cc3c4c(c2)CCCN4CCC3)C(=O)NC1=S (configuration not stated) | 14µM* | ? | ? | 0.95µM* | ? | -26%
O=S(=O)(Nc1c(O)ccc2ccccc12)c1ccc(F)cc1 | ? | ? | . | 11µM* | -12% | .
CCOc1ccc(C(=O)Nc2ccc3nc(SCCOc4ccccc4)sc3c2)cc1 | -1% | 35% | ? | . | 2% | .
Cc1cccc(CN2CCc3nc(N4CCN(c5ccccn5)CC4)ncc3C2)c1 | 79µM* | 6% | 50µM* | . | 8% | .
O=C1NC(=O)N(Cc2ccccc2Cl)C(=O)/C1=C/c1cccs1 | -14% | 35% | . | 1.2µM* | ? | .
O=C(O)Cn1cc(C=C2C(=O)NC(=O)NC2=O)c2ccccc21 | -18% | 40% | -2% | ? | -7% | .
Cc1ccc(/C=C2/C(=O)NC(=O)N(CC3CCCO3)C2=O)s1 (configuration not stated) | -9% | 38% | -24% | 6µM* | ? | -9%
COCCN1C(=O)/C(=C/c2c(OC)cc(OC)cc2OC)C(=O)N(c2ccccc2)C1=O | -2%[11.4 µM] | 8% | 0% | ? | -11% | .
CCC(=O)OC1CCC2C3CCC4CC(=O)C=CC4(C)C3CCC12C (configuration not stated) | -10% | 9% | . | -6% | 50µM* | .
O=[N+]([O-])c1cccc(CN2CC=C(c3ccc(F)cc3)CC2)c1 | ? | -15% | ? | -9% | 1% | 0%
CC(C)N1CCN(Cc2cccc([N+](=O)[O-])c2)CC1 | 0.89µM* | ? | 50µM* | -7% | 2% | .
CN1C[C@H](C(=O)NC2(C)OC3(O)[C@@H]4CCCN4C(=O)[C@H](Cc4ccccc4)N3C2=O)CC2c3cccc4[nH]cc(c34)C[C@H]21 (some centres not stated) | ? | -19% | . | -11% | 8% | .
CC(C)Oc1cc(-n2nc(C(C)(C)C)oc2=O)c(Cl)cc1Cl | . | . | . | . | 0% | .
CCOc1cc(C=C2C(=O)NC(=O)NC2=O)ccc1OS(=O)(=O)c1ccccc1 | 79µM* | 11% | -9% | 3.4µM* | 79µM* | .
